# NPC1 prom act = activators of NPC1 promoter; 2.4% of 320,000 active; Potency, µM (doses to about 9.22 µM), hits mostly activators; Huh7 NPC1 promoter luciferase reporter, 24 h; further: nearly all actives have a fitted effect of over 60% in size
#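 Readout is luciferase luminescence, reflecting NPC1 promoter activation in stably transfected Huh7 cells after 24 h compound exposure at 37 °C in reduced-serum medium with 10% FBS.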
# ELG1 genotoxic = induces genotoxicity in HEK293T cells with luciferase-tagged ELG1; HEK293T ELG1-luciferase reporter, luminescence, 16 h; Potency, µM (top dose mostly 46 µM), usual class: activators; 1.3% of 330,000 active; AID 504466; further: nearly all actives have a fitted effect of over 60% in size
#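 Luminescence read-out: rising ELG1-luciferase signal, reflecting elevated ELG1 protein under genetic stress, flags genotoxic compounds. Cells were treated for 16 hr at 37 °C before ONE-Glo detection.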
# Rab9 promoter act = activates the Rab9 promoter | Potency, µM (doses to about 9.22 µM), usual class: activators | Huh7 Rab9 promoter-luciferase reporter, luminescence, 24 h | 2.8% of 320,000 active; further: nearly all actives have a fitted effect of over 60% in size
#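 Rab9 promoter-driven luciferase in stably transfected Huh7 cells; 1500 cells/well rested 2 h, exposed to compound in DMSO for 24 h at 37 °C, 5% CO2. Luminescence read 10 min after adding luciferase reagent at ambient temperature.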
# FLuc counter = firefly luciferase modulation, counter-screen for miR-21 project | 6.9% of 360,000 active | Potency, µM (top dose mostly 57.5 µM), hits mostly inhibitors | purified FLuc, Km substrates, luminescence inhibition | AID 588342; further: nearly all actives have a fitted effect of over 55% in size
# Target sequence (P08659 whole entry, looked up): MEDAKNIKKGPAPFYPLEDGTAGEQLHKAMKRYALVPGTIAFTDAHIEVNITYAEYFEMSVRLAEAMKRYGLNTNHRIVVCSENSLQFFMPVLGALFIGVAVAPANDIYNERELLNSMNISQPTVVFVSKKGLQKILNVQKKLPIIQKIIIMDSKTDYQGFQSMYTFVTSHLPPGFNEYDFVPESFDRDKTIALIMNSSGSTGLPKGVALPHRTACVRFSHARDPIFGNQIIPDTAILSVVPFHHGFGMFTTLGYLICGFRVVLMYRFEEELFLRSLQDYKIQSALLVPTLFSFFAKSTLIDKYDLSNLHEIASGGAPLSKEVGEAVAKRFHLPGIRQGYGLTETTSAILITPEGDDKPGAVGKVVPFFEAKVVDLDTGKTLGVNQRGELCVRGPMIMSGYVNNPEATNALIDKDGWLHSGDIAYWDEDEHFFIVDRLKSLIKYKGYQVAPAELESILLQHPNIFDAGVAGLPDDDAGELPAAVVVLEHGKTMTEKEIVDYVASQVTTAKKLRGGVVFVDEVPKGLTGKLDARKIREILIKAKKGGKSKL
#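 Biochemical qHTS of compounds, final roughly 60 µM downward over six points, against 10 nM purified firefly luciferase using Km concentrations of substrates (10 uM D-luciferin, 10 uM ATP) in Tris acetate pH 7.5 buffer; luminescence output.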
# SMN2 splice enh = increases expression of the SMN2 splice variant | HEK293 SMN2-luciferase splicing reporter, luminescence, 30-36 h | Potency, µM (highest dose often 46.1 µM), hits mostly activators | 2.8% of 210,000 active | AID 1458; further: nearly all actives have a fitted effect of over 55% in size
#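 HEK293 cells carry an SMN2 […]–luciferase reporter in which exon 7 inclusion puts luciferase in frame. Cells were plated 10-12 h before compound addition, then incubated 30-36 h at 37C. ONE-Glo luminescence was read; sodium butyrate at 4.5 mM final served as control.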
# KinaseGlo FLuc = blocks Kinase-Glo luciferase, a counter-screen artifact | Q27757 | Kinase-Glo luciferase, ATP luminescence, 8 min | Potency, µM (series often up to 38.3 µM), hits mostly inhibitors | 0.28% of 200,000 active; further: nearly all actives have a fitted effect of over 60% in size
#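 Light output from Kinase-Glo luciferase with luciferin and 10 uM ATP in 50 mM imidazole pH 7.2, KCl, MgCl2, Tween 20, BSA; compound pin-delivered, 8-min ambient incubation, then luminescence read.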
# Numbers stand for hits; - = inactive; ? = inconclusive; . = no result shown; [ ] = remark or other dose. Most compounds without a hit are left out; they make up all but 7.5% or so of the library. The call rests on the fitted dose curve; in most records, active means well fitted curve in the direction sought with a large enough effect; inconclusive means small, poorly fitted or top-dose-only effect, or another doubt; inactive means no such curve, though single readings can be large; an effect the other way counts as inactive or inconclusive.
SMILES,NPC1 prom act,ELG1 genotoxic,Rab9 promoter act,FLuc counter,SMN2 splice enh,KinaseGlo FLuc
CC(C)(C)C1CCc2[nH]c3ccccc3c(=O)c2C1 (stereo not drawn),-,?,-,6µM,-,?
CCN(CC)C(=O)Cn1c(=O)n(CC2CCC(C(=O)NC)CC2)c(=O)c2sccc21 (stereo not drawn),.,.,.,-,.,.
CCCCOc1ccc(C(=O)Nc2cc(-c3ccc(C)cc3)no2)cc1,.,.,.,-,-,.
O=C(/C=C/c1ccc(Cl)cc1Cl)Nc1cccc(S(=O)(=O)NC2=NCCC2)c1,1µM,?,0.35µM,0.12µM,5.6µM,-
O=C(N/N=C/C=C/c1ccccc1[N+](=O)[O-])c1cccs1,-,-,-,?,-,-
Cc1nc(NC2CCCCC2)c2nc(-c3ccccc3)n(CCCN3CCOCC3)c2n1,.,.,.,.,-,-
CCOC(=O)c1c(C)[nH]c(C)c1S(=O)(=O)N1CCN(c2cccc(C(F)(F)F)c2)CC1,.,.,.,-,.,.
O=C(NCCc1ccccc1)c1cccs1,2.82µM,2.91µM,2.82µM,10.7µM,11.2µM,-
O=C(Nc1ccc2c(c1)OCO2)c1cc(-c2ccncc2)nc2ccccc12,-,-,-,?,-,-
CCCCOc1ccc(C(=O)N=c2sccn2C)cc1OC,3.55µM,?,2.82µM,12µM,.,.
COC(=O)c1ccc(OCC(=O)c2ccc(O)cc2O)cc1,?,-,-,6.7µM,-,-
CN(C)c1nc(-c2ccoc2)nc2ccccc12,.,.,.,.,-,-
CC(C)c1ccc(/C=C/C(=O)N2CCOCC2)cc1,3.2µM,?,2.5µM,9.5µM,.,.
Cc1ccc(S(=O)(=O)NC23CC4CC(CC(C4)C2)C3)cc1,-,-,-,.,.,.
COc1ccc(NC(=O)CSc2nnc(NC(=O)c3ccc(S(=O)(=O)N4CCOCC4)cc3)s2)cc1,-,?,-,2.69µM,?,-
COc1ccc(/C=C(\C#N)C(=O)c2cccn2C)cc1,-,-,-,1.5µM,.,.
CC(C)c1ccc(C(O)Cc2nc3ccccc3n2C)cc1 (stereo not drawn),?,?,4µM,9.5µM,.,.
CCn1c(=O)c2cc(C(=O)Nc3cccc(C(F)(F)F)c3)sc2c2ccccc21,.,.,.,-,-,.
CC(=O)N1CCc2c(sc3nc(SCC(N)=O)n(-c4ccc(F)c(Cl)c4)c(=O)c23)C1,.,.,.,-,-,.
Cc1ccsc1/C=C1\CCc2ccccc2C1=O,?,?,0.79µM,0.19µM,10µM,10µM
O=C(Nc1nnc(-c2ccccc2F)s1)Nc1ccccc1F,?,-,2µM,-,?,-
Cc1cc2oc(C(=O)N(Cc3ccccc3)C3CCS(=O)(=O)C3)cc(=O)c2cc1C (stereo not drawn),.,.,.,-,-,.
O=C(c1cc(COc2ccc(F)cc2F)on1)N1CCN(C(=O)c2ccco2)CC1,-,-,-,-,.,.
Cc1cccc(NC(=O)Nc2ccc(Br)cc2)n1,-,-,?,-,-,.
COc1ccc(CC(N)C(=O)NC2C(CO)OC(n3cnc4c(N(C)C)ncnc43)C2O)cc1 (stereo not drawn),.,.,.,.,-,-
SMILES,NPC1 prom act,ELG1 genotoxic,Rab9 promoter act,FLuc counter,SMN2 splice enh,KinaseGlo FLuc
CCCOc1cccc(C2c3c(oc4ccc(F)cc4c3=O)C(=O)N2CCc2ccc(OC)cc2)c1 (stereo not drawn),.,.,.,-,-,.
COc1cc(CNc2ccc(CNc3ncn[nH]3)cc2)cc(Cl)c1OCc1ccccc1,-,-,-,-,.,-
COc1ccc(/C=C2/SC(=S)N(CC(=O)O)C2=O)cc1OCc1ccc(Cl)cc1,-,-,-,19µM,.,.
CCOC(=O)N1CCc2c(sc3c2c(=O)n(CCc2ccccc2)c(=O)n3Cc2ccc(F)cc2)C1,.,.,.,-,-,.
CN(C)c1ncc2nc(CCc3ccccc3)c(=O)n(Cc3ccc(F)cc3)c2n1,.,.,.,.,-,-
CCC(=O)Nc1cccc(NC(=S)NC(=O)c2ccccc2C)c1,?,-,?,15µM,-,-
CCN(CC)S(=O)(=O)c1cc(NC(=O)c2n[nH]c(=O)c3ccccc23)ccc1C,-,-,?,23.9µM,-,-
CCc1ccc(-c2csc(-c3c[nH]c4ccccc34)n2)cc1,2.5µM,?,1.1µM,21µM,13µM,-
Cc1cc(C(=O)CSc2cccc[n+]2[O-])c(C)n1-c1ccc(Br)cc1,-,?,-,15µM,-,-
COc1ccc(-c2cc(C(=O)N3CCCc4ccccc43)no2)cc1,?,-,?,6µM,-,-
COc1cccc(-c2ccc3c(N)c(C(=O)NC4CC4)sc3n2)c1,2µM,?,?,3µM,.,.
CCOC(=O)c1ccc(NC(=O)CSc2nc3ccccc3c(=O)n2CCC(=O)NC2CCCCC2)cc1,.,.,.,-,.,.
CN(CCCN1CCOCC1)C(=O)c1cc(COc2ccc(F)cc2F)on1,-,-,-,-,.,.
CCOc1ccccc1NC(=O)Nc1cccc(C(C)=O)c1,-,-,-,24µM,-,-
CC(C)(C)CC(=O)Nc1ccc(Nc2ccccc2)cc1,-,-,3.2µM,12µM,-,-
Cc1ccc2nc(/C(C#N)=N/O)[nH]c2c1,-,-,-,13µM,-,-
Clc1ccc(CSc2ccc(-c3ccccn3)nn2)cc1,?,23µM,?,?,-,-
COc1cccc2sc(Nc3nc4ccc(NC(C)=O)cc4s3)nc12,-,-,-,?,-,-
O=C(CN1CCCC1)Nc1ccc(F)c(Cl)c1,-,-,-,-,.,.
O=C(c1ccc(-c2ccc([N+](=O)[O-])cc2)o1)N1CCCC(C(F)(F)F)C1 (stereo not drawn),-,-,-,-,.,.
C#CCN(Cc1ccccc1)S(=O)(=O)C=C,-,-,-,-,.,.
Cc1cc2nc(-c3ccc(Br)cc3)cc(C(F)(F)F)n2n1,.,.,.,-,-,.
COc1cccc2cc(C(=O)NCCC3=CCCCC3)c(=O)oc12,-,-,-,?,-,-
Cc1csc2nc(COC(=O)c3cccc(NC(=O)c4cccc(Cl)c4)c3)cc(=O)n12,.,.,.,-,.,.
Cc1sc(NC(=O)CSC2=NCCS2)nc1-c1ccccc1,-,-,-,-,-,-
SMILES,NPC1 prom act,ELG1 genotoxic,Rab9 promoter act,FLuc counter,SMN2 splice enh,KinaseGlo FLuc
Cc1ccn2cc(-c3cccc(NS(C)(=O)=O)c3)nc2c1,3.2µM,?,2.5µM,6.7µM,.,-
O=C(NNC(=O)c1ccccc1Cl)c1ccncc1,-,-,-,-,-,-
Clc1ccccc1/C=C/c1nc(-c2cccnc2)no1,1.26µM,?,0.631µM,1.69µM,.,.
O=C(O)c1ccc(N/N=C/c2ccc(-c3ccccc3)cc2)cc1,?,?,0.316µM,0.477µM,3.98µM,-
Cc1c(Cl)cccc1NC(=O)c1cnc2sc(N3CCCC3)nn2c1=O,.,.,.,-,.,.
Cc1cc(-c2ccccc2)nc(N/N=C/c2ccccc2)n1,?,-,?,6.75µM,.,.
C=C(C)C1CC=C(C)/C(=N/NC(=O)COc2ccccc2Cl)C1 (stereo not drawn),-,-,-,-,-,-
CCOC(=O)c1c(-c2ccc(Br)cc2)csc1NC(=O)c1ccc(C(C)(C)C)cc1,.,.,.,-,-,.
O=C(Nc1ccc(Cl)cc1)C(Cl)C(=O)c1ccccc1 (stereo not drawn),-,?,-,15µM,.,.
CCOc1ccc(-c2c(=O)n(OCc3nc4ccccc4[nH]3)c3ccccc3[n+]2[O-])cc1,-,-,-,16.9µM,.,.
